Source: PubChem BioAssay AID813 (Sanford-Burnham Center for Chemical Genomics, 2007)
Screen size: about 64,000 compounds; fewer than 10 were called active.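 Rule for the calls: active = activation factor of at least 2 at 20 µM, relative to controls; inactive = the rest.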 Only a sample is shown.

molecular target: Alkaline phosphatase, tissue-nonspecific isozyme (Homo sapiens) (UniProt P05186); assay: human TNAP enzyme activators, primary screen, biochemical, luminescent, intermediate phosphate acceptor level (AID 813); conditions: purified TNAP, CDP-star luminescence, 100 mM DEA, 30 min; at 20 µM; active compounds read high; scale: 0 levamisole-inhibited, 1 vehicle-only enzyme
Sequence (P05186 whole entry, looked up): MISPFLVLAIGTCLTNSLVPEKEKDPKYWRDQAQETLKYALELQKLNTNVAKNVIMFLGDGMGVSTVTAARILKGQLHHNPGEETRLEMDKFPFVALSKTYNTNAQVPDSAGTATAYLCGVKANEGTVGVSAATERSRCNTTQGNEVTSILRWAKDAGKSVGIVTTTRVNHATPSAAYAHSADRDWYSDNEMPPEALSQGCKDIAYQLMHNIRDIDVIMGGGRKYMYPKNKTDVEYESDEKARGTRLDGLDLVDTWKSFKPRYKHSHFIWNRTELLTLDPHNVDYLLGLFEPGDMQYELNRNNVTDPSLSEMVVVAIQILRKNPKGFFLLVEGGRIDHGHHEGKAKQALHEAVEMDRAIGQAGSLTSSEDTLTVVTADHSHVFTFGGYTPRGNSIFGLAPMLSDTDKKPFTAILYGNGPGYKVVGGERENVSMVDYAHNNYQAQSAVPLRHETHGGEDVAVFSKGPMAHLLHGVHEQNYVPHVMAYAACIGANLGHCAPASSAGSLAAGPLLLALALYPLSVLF

Activation factor, inactive:
O=C(CCN1C(=O)c2ccccc2C1=O)Nc1ccncc1 1
CC(C)c1cc(C(=O)O)on1 1
CCc1nc(C)cn1S(=O)(=O)c1cc(OC)c(C)cc1C 0.9
CSCC[C@H](NC(=O)NCc1cccs1)C(=O)O 0.9
CCCN1Cc2cccc(C(=O)NCc3ccccc3)c2C1=O 0.9
CCOc1ccc(OCC)c(NC(=O)CSc2nnc(Cn3cnc4ccccc43)n2C)c1 0.9
Cc1cc(C)nc(NC2=NCC(=O)N2c2ccc(Cl)cc2)n1 0.9
CCOC(=O)c1cccc(NC(=O)CCn2nnc3ccccc32)c1 0.9
COC(=O)COc1ccc2oc(=O)cc(C)c2c1 1
CCOC(=O)c1sc(NC(=O)c2cc(S(=O)(=O)N3CCOCC3)ccc2C)nc1C 0.9
CCCNC(=O)C1CC(=O)N(c2ccc(OCC(=O)Nc3cccc(C)c3C)cc2)C1 (stereo not drawn) 1
CCSc1ncnc2c(C#N)c3n(c12)CCCCC3 0.9
O=S(=O)(O)c1nc2ccccc2n1Cc1ccc(Cl)cc1Cl 0.9
CN(C)/C=C1/C(=O)Nc2ccccc21 0.9
COc1ccc(C(=O)CSc2nccc(=O)[nH]2)cc1 1
Cc1ccc(C)n1C(Cc1ccccc1)C(=O)O (stereo not drawn) 0.8
CCOc1cc(C)c(Cl)cc1S(=O)(=O)n1nnc2ccccc21 0.9
CCCCn1nc(C(=O)N2CCc3ccccc32)c2ccccc2c1=O 0.9
Cc1ccc(C)c(N2CCN(C(=O)CCCCn3c(=O)[nH]c4ccccc4c3=O)CC2)c1 0.8
CC(C)(C)c1csc(NC2=NS(=O)(=O)c3ccccc32)n1 0.9
CC(C)OCCCNc1nc2c(c(=O)n(Cc3ccccc3F)c(=O)n2C)n1C 0.9
COc1ccc(N2C(=O)C3CCCN3C2c2cc(OC)c(OC)cc2OC)cc1 (stereo not drawn) 0.9
CCOC(=O)N1CCN(C(=O)Cc2ccc(-n3c(=S)[nH]c4ccccc4c3=O)cc2)CC1 1
COc1cc(C(O)c2nc3ccccc3n2C)cc(OC)c1OC (stereo not drawn) 0.9
CC1(C)Cc2c(C#N)c(SCc3nc4ccccc4[nH]3)nc(N3CCOCC3)c2CO1 1
Cc1ccc(S(=O)(=O)NCC(=O)N(CC(=O)NC2CCCCC2)Cc2ccco2)cc1 0.9
CCn1nnc(NC(=O)c2cc(Cl)c(OC)c(Cl)c2)n1 0.9
CCOc1ccc(N(CC(=O)OC)S(=O)(=O)c2c(C)noc2C)cc1 0.9
NC(=O)C1CCN(C2OC(=O)c3ccccc32)CC1 (stereo not drawn) 0.9
CCCOc1ccc(CN(CCO)CCO)cc1C(=O)OC 0.9
O=C(Nc1c(C(=O)N2CCCCC2)cnn1-c1ccccc1)c1ccco1 1
CCOc1ccc(C(=O)NC2CCN(S(=O)(=O)CC)CC2)cc1 0.9
Cc1ccccc1CSc1nnc(-c2cccnc2)n1N 0.9
COc1ccccc1N1CCN(Cc2ccc(OC)c3ccccc23)CC1 0.9
CCn1cc(C(=O)NC2CCCCCC2)c(=O)c2cc(S(=O)(=O)N3CCCCC3)ccc21 0.9
CCC(=O)N1c2ccc(S(=O)(=O)CCC(=O)N3CCN(c4ccccc4)CC3)cc2CC1C (stereo not drawn) 0.9
COCCCn1c(CCC(=O)O)ccc1-c1ccc(F)cc1 0.9
CCn1c(=N)n(CC(=O)c2cccc(OC)c2)c2ccccc21 1
O=C(OCCO)c1cc(Cl)c(C(=O)OCCO)cc1Cl 0.9
CCN(CC)CCN1C(=O)C(=O)/C(=C(/O)c2ccc(OC)c(OC)c2)C1c1ccccn1 (stereo not drawn) 1
O=C(CN(Cc1ccccc1)C(=O)c1ccc2c(c1)OCCO2)NCc1ccc2c(c1)OCO2 0.9
CC/C(=N\O)C(C)(C)/[N+]([O-])=C/c1ccc(Br)cc1 0.9
Cc1ccc(-c2noc(CSc3nnc(-c4ccccc4)n3C)n2)cc1 1
O=C(c1ccccc1)c1ccc(OC(=O)N2CCCC2)cc1 0.9
CC(=O)NCC(=O)N(C)C(C(=O)Nc1ccc2c(c1)OCCO2)c1ccccc1 (stereo not drawn) 1
CCOC(=O)c1cccc(NC(=O)C2CCCN(S(=O)(=O)c3cnc[nH]3)C2)c1 (stereo not drawn) 0.9
Cc1ccc(S(=O)(=O)NCC(=O)OCC(=O)N2CCc3ccccc32)cc1 0.8
CCOC(=O)CNC(=O)c1nn(-c2cccc(OC)c2)c(=O)c2ccccc12 0.9
CCN(CC)c1ccc2cc(C(=O)O)c(=O)oc2c1 1
COc1ccc(S(=O)(=O)N2CCCC(C(=O)N3CCN(C)CC3)C2)cc1C (stereo not drawn) 1
Clc1ccc(C2CC(c3cccs3)n3ncnc3N2)cc1Cl (stereo not drawn) 1
Nc1nnc(C2CCCC2)s1 0.9
O=C(CNC(=O)c1ccco1)OCC(=O)c1ccccc1 0.9
COC(=O)c1ccccc1NC(=O)C1CCN(S(=O)(=O)c2cc(OC)ccc2OC)CC1 0.9
Cc1cccc(C2c3c(n(C)c(=O)n(C)c3=O)N=C3c4ccccc4C(=O)C32)c1 (stereo not drawn) 0.8
CCc1cccc(C)c1NC(=O)CSc1nnc(-c2ccco2)n1N 1.1
O=C(CN1CCN(C(=O)c2cccc(F)c2)CC1)Nc1ccccc1F 1.1
O=C(O)c1ccc(COc2c(F)c(F)cc(F)c2F)o1 0.8
CC1(C)CC(=O)C=C(NC2CC(C)(C)NC(C)(C)C2)C1 0.9
CCC(c1nnnn1Cc1ccco1)N(CCc1ccccc1)Cc1cc2cccc(C)c2[nH]c1=O (stereo not drawn) 0.9
CSc1ccc(S(=O)(=O)NCc2ccc(Cl)cc2)cc1 0.8
COC(=O)[C@H](Cc1ccccc1)NC(=O)Nc1ccc(S(N)(=O)=O)cc1 0.9
CC12CN(Cc3ccccc3)CC(C)(CN(Cc3ccccc3)C1)C2=NO 1.2
Cc1cccc(NC(=O)c2ccc3ccccc3n2)n1 0.9
CC(=O)Nc1cccc2c1[n+]([O-])c(C)c(C)[n+]2[O-] 1
Cc1nn(-c2ccccc2)c2sc(C(=O)N(Cc3ccco3)C(C)C(=O)NC(C)(C)C)cc12 (stereo not drawn) 0.9
O=C(c1cccs1)N1CCN(Cc2ccc3c(c2)OCO3)CC1 1
O=C1CC(Cc2ccccc2)C(=O)N1c1ccc(Cl)cn1 (stereo not drawn) 1
Cc1cc(C(=O)N2CCN(c3ccccn3)CC2)c(C)o1 0.9
NC(=O)CSc1c[nH]c2ccccc12 0.9
CCn1cc(C(=O)N2CCN(C3CCCCC3)CC2)c2cc(OC)c(OC)cc2c1=O 0.9
CCN1CCCC1CNC(=O)Cn1cnc2ccc(S(=O)(=O)N3CCC(C)CC3)cc2c1=O (stereo not drawn) 0.9
O=C(CCCN1C(=O)CCC1=O)Nc1ccc(Cl)c(C(F)(F)F)c1 0.9
CCn1c(=O)cc(O)c2ccccc21 1
COc1cc(C2C(C(=O)c3sc(C)nc3C)=C(O)C(=O)N2CCN(C)C)cc(OC)c1OC (stereo not drawn) 0.9
Cc1ccnc(N2CCCC(C(=O)Nc3cc(F)ccc3C)C2)n1 (stereo not drawn) 0.9
CCC(C)(C)n1nnnc1C(c1ccccc1OC)N1CCSCC1 (stereo not drawn) 0.9
COc1ccc(C)cc1-n1nnnc1SCC(=O)c1cc(C)n(Cc2ccco2)c1C 0.8
CN(C)Cc1c(O)ccc2occ(C(O)c3ccccc3)c12 (stereo not drawn) 0.9
Cc1cc(=O)n2c3c(cccc13)CCC2 0.9
N#CC1=C(N)OC2=C(C(=O)CCC2)C1C1CC=CCC1 (stereo not drawn) 0.9
CC1CN(C(=O)c2ccc3c(c2)OCO3)OC(c2ccccc2)O1 (stereo not drawn) 1
Cc1cc(Nc2cccc(C)c2C)n2ncnc2n1 1
CC(=O)Nc1ccc(S(=O)(=O)N2CCSCC2)cc1 1
CCOC(=O)c1c(C2CC2)csc1NC(=O)CSCc1c(C)noc1C 0.9
Cc1ccc(C(=O)O)cc1S(=O)(=O)NCC1CCCO1 (stereo not drawn) 0.9
CSCCC1NC2(C(=O)Nc3ccc(Cl)cc32)[C@@H]2C(=O)N(C3CCCC3)C(=O)[C@H]12 (stereo partly drawn) 0.9
CSc1nc(O)c(Cc2ccccc2)c(=O)[nH]1 1
Cc1cc(C)nc(N2C(=O)CC(Cc3ccccc3)C2=O)n1 (stereo not drawn) 0.9
O=C(OC(C(=O)NC1CCCC1)c1ccc(F)cc1)c1ccno1 (stereo not drawn) 0.9
O=C(Cc1c(F)cccc1Cl)N1CCN(C(=O)c2ccco2)CC1 0.8
CCOC(=O)C1=C(CNC2CCCCC2)NC(=O)NC1c1cc(C)ccc1C (stereo not drawn) 0.9
CC(Nc1nc(N2CCCC2)nc2ccccc12)c1ccccc1 (stereo not drawn) 1
CN1CCN(CC(O)COCc2ccc3c(c2)OCO3)CC1 (stereo not drawn) 1
Cc1ccc(N2C(=O)c3oc4ccccc4c(=O)c3C2c2cccnc2)nc1 (stereo not drawn) 0.9
Cc1cc(Cl)c(S(=O)(=O)Nc2ccc3c(c2)OCCO3)cc1OCC(N)=O 0.9
CC(C)(C)n1nnc(CCc2nnn(C(C)(C)C)n2)n1 0.9
O=C(CCN1C(=O)COc2ccccc21)NCCCN1CCN(c2ccc(F)cc2)CC1 0.9
N=c1c2c3c(sc2ncn1CCCN1CCOCC1)CCCCC3 0.9
O=C(COc1ccccc1Cl)Nn1cnnc1 0.9
CC(=O)OC(C(=O)NCCc1ccccc1)c1cccnc1 (stereo not drawn) 1
CCOc1cc(/C=N/O)cc(Br)c1OC 0.9
Cc1cccc(OCc2nnc(SCC(=O)N3CCN(C(=O)c4ccco4)CC3)n2C)c1C 0.9
